Data taken from the antibiotic and cytotoxicity screens of Wong et al. (2023).
In all, about 39,000 compounds went through this assay and about 500 (1.3%) were called active. The sample as a whole holds a higher share of actives than the screen did.

These molecules were tested on S. aureus RN4220 (assay: growth inhibition call (relative growth <= 0.2)). Settings: 50 µM.

Row | SMILES | growth inhibition call
1 | C[C@@H]1CCCCO[C@@H](CN(C)Cc2ccc(C(=O)Nc3ccccc3N)cc2)[C@@H](C)CN([C@H](C)CO)C(=O)c2cc(NS(=O)(=O)c3ccc(F)cc3)ccc2O1 | inactive
2 | C[C@@H]1CN([C@@H](C)CO)C(=O)c2cc(NC(=O)Nc3ccc(C(F)(F)F)cc3)ccc2O[C@@H]1CN(C)Cc1ccc2c(c1)OCO2 | inactive
3 | C[C@@H]1CCCCO[C@@H](CN(C)C(=O)Nc2ccccc2)[C@@H](C)CN([C@H](C)CO)C(=O)c2cc(NC(=O)CCC(F)(F)F)ccc2O1 | inactive
4 | O=C(C[C@H]1CC[C@H]2[C@@H](COC[C@H](O)CN2C(=O)Nc2ccc(Cl)cc2)O1)NC1Cc2ccccc2C1 | active
5 | O=S1(=O)C[C@@H]2NC(=S)N[C@@H]2C1 | inactive
6 | C[C@@H]1CN([C@H](C)CO)C(=O)c2c(c3ccccc3n2C)-c2ccccc2CO[C@@H]1CN(C)Cc1ccc(Cl)c(Cl)c1 | inactive
7 | C[C@@H]1CN([C@@H](C)CO)C(=O)c2cccc(NC(=O)C3CCOCC3)c2O[C@H]1CN(C)Cc1ccc(C(=O)O)cc1 | inactive
8 | C[C@@H]1CN([C@@H](C)CO)C(=O)Cc2cc(NC(=O)Cn3cnnn3)ccc2O[C@H]1CN(C)S(=O)(=O)c1cccs1 | inactive
9 | CC(=O)OC1CC2(C)C(CC(O)C3C4(C)CCC(O)C(C)C4CCC32C)C1=C(CCC=C(C)C)C(=O)O (configuration not stated) | active
10 | C[C@H]1CN([C@@H](C)CO)S(=O)(=O)c2ccc(C#CC(C)(C)O)cc2O[C@H]1CN(C)Cc1ccc(F)cc1 | inactive
11 | C[C@@H]1CN([C@@H](C)CO)C(=O)c2ccccc2-c2ccccc2CO[C@H]1CN(C)Cc1ccccc1C(F)(F)F | active
12 | C[C@@H]1CN([C@@H](C)CO)C(=O)c2cc(NS(C)(=O)=O)ccc2O[C@H]1CN(C)C(=O)Nc1ccccc1 | inactive
13 | Cc1ccc(S(=O)(=O)N(C)C[C@H]2Oc3ccc(NC(=O)Nc4cccc5ccccc45)cc3C(=O)N([C@@H](C)CO)C[C@@H]2C)cc1 | inactive
14 | CO[C@@H]1CN(C)C(=O)c2ccc(NC(=O)C3CCOCC3)cc2OC[C@@H](C)N(C(=O)Nc2ccc(C(F)(F)F)cc2)C[C@H]1C | active
15 | Cc1noc(C)c1NC(=O)N(C)C[C@@H]1Oc2c(NC(=O)c3ccncc3)cccc2C(=O)N([C@@H](C)CO)C[C@H]1C | inactive
16 | CO[C@H]1CN(C)C(=O)c2cc(NS(=O)(=O)CC(F)(F)F)ccc2OC[C@@H](C)N(C(=O)NC(C)C)C[C@H]1C | inactive
17 | COc1cc([C@@H]2c3cc4c(cc3[C@@H](O[C@@H]3O[C@@H]5CO[C@@H](C)O[C@H]5[C@H](O)[C@H]3O)[C@@H]3COC(=O)[C@@H]23)OCO4)cc(OC)c1O | inactive
18 | NC(=O)CSc1nnnn1-c1ccccc1 | inactive
19 | COc1ccc(S(=O)(=O)Nc2ccc3c(c2)C(=O)N([C@H](C)CO)C[C@H](C)[C@@H](CN(C)C(=O)CCC(F)(F)F)OCCCC[C@@H](C)O3)cc1 | inactive

Row | SMILES | growth inhibition call
20 | COc1ccc2ccccc2c1-c1c(OC)ccc2ccccc12 | inactive
21 | COc1cc(N2CCC(N(C)C)CC2)ccc1Nc1ncc(Cl)c(Nc2ccccc2P(C)(C)=O)n1 | inactive
22 | C[C@@H]1CN([C@H](C)CO)C(=O)c2c(c3ccccc3n2C)-c2ccccc2CO[C@H]1CN(C)Cc1ccc(C(=O)O)cc1 | inactive
23 | C=C[C@]1(C)C[C@@H](OC(=O)CS[C@@H]2C[C@H]3CC[C@@H](C2)N3C)[C@]2(C)[C@H](C)CC[C@]3(CCC(=O)[C@H]32)[C@@H](C)[C@@H]1O | active
24 | C[C@@H]1CN([C@H](C)CO)C(=O)c2cccc(NC(=O)Nc3ccc(F)cc3)c2O[C@H]1CN(C)Cc1ccc(Oc2ccccc2)cc1 | inactive
25 | O=C(C[C@H]1CC[C@@H]2[C@H](COC[C@H](O)CN2C(=O)Nc2cccc(Cl)c2)O1)NCCCN1CCOCC1 | inactive
26 | Cn1cncc1[C@@](N)(c1ccc(Cl)cc1)c1ccc2c(c1)c(-c1cccc(Cl)c1)cc(=O)n2C | active
27 | C[C@H](CO)N1C[C@H](C)[C@H](CN(C)Cc2ccccc2C(F)(F)F)OCc2ccccc2-c2ccccc2C1=O | inactive
28 | NCC1OC(OC2C(N)CC(N)C(OC3OC(CO)C(O)C(N)C3O)C2O)C(N)CC1O (configuration not stated) | active
29 | CO[C@H]1C[C@H](O[C@H]2[C@H](C)[C@@H](O[C@H]3O[C@H](C)C[C@H](N(C)C)[C@H]3O)[C@@H](C)C[C@]3(CO3)C(=O)[C@H](C)[C@@H](O)[C@@H](C)[C@@H](C)OC(=O)[C@@H]2C)O[C@@H](C)[C@@H]1O | active
30 | O=C(O)c1ccc(S(=O)(=O)N(Cl)Cl)cc1 | inactive
31 | CCCNC(=O)c1cc2c(c(-c3cccc(-c4ccc(F)cc4)c3)n1)[C@H](CCO)N([S@@](=O)C(C)(C)C)C2 | inactive
32 | COc1cc(NC(=O)c2cccc(-n3cc(NC(=O)Nc4cccc(C)c4)cn3)c2)cc(OC)c1OC | inactive
33 | CCCNC(=O)N1C[C@H](O)COC[C@@H]2O[C@H](CC(=O)N3CCN(C)CC3)CC[C@H]21 | inactive
34 | C[C@@H]1CN([C@@H](C)CO)S(=O)(=O)c2ccc(C#Cc3ccccc3)cc2O[C@@H]1CN(C)C(=O)CN(C)C | active
35 | O=C(N[C@H](c1ccc(F)cc1)c1ccc2ccccc2n1)C1CCN(CCOc2ccc(Cl)cc2)CC1 | active
36 | Cc1ccc(C(C)C)cc2c(C)ccc1-2 | inactive
37 | CO[C@H]1CN(C)C(=O)c2ccc(NS(=O)(=O)c3ccccc3C)cc2OC[C@@H](C)N(S(C)(=O)=O)C[C@@H]1C | inactive
